Source: PubChem BioAssay (EPA / NIEHS)
Active and inactive are the calls of the source. How the source made its calls: active means hit-call score of the fitted dose curve at least 0.9, where 1 is the maximum; inactive means score below 0.9.

Read-out: Apolipoprotein A-V (APOA5) gene, APOA5 (gene 116519)
Experiment: LTEA_HepaRG_APOA5: Life Technologies and Expression Analysis (LTEA) Assay for Apolipoprotein A-V (APOA5) gene using HepaRG (AID 2283474)
Conditions: mRNA level, 48 h; actives raise or lower the signal
Procedure: LTEA_HepaRG is a cell based, multiplexed-readout assay that uses HepaRG, a human liver cell line, with measurements taken at 48 hours after chemical dosing on a 96-well plate.LTEA_HepaRG_APOA5 is one of 102 assay component(s) measured in the LTEA HepaRG cell culture assay. It is a marker of Steatosis.Data from the assay component LTEA_HepaRG_APOA5 was analyzed into 1 endpoint. This assay endpoint, LTEA_HepaRG_APOA5, was analyzed with bidirectional fitting relative to DMSO as the negative control and baseline of activity. Using a type of inducible reporter, measures of mRNA induction for gain or loss-of-signal activity can be used to understand regulation of transcription factor activity. To generalize the intended target to other relatable targets, this assay endpoint is annotated to the apolipoprotein intended target family, where the subfamily is Steatosis.
A total of 1060 chemcials from the ToxCast library were tested in eight-point concentration-response experiments. Cell culture and cytotoxicity assays were conducted at Thermo Fisher Scientific's Custom Services facility (Madison, WI). A single lot of human HepaRG cells (Thermo Fisher Scientific, Frederick, MD) was used for the cell culture experiments. 96-well format collagen type I coated plates of human HepaRG cells were prepared using established methods. Briefly, cryopreserved HepaRG cells were thawed, plated at a density of approximately 100,000 cells/well in HepaRG Thaw, Plate, and General Purpose media (HPRG770, Thermo Fisher Scientific), and incubated for 48 hours. 0.5% DMSO was selected as vehicle control to balance the requisite need of DMSO in HepaRG cultures to maintain differentiation (for example, baseline metabolism, proportions of hepatocytes vs. cholangiocytes), while enabling further hepatic receptor pathway activation (for example, PXR and CAR) in response to chemical exposure. 48 hours after plating, the culture medium was replaced with HepaRG Serum-Free Incudtion Media. Cells were exposed to each test chemical in duplicate and maintained in CO2 incubators for another 48 hours. Chemical plates were thawed to room temperature and 200x concentrations of treatment groups were prepared. 8-point conentration-reponse curves were made with the highest exposure at 100 uM, followed by half-log dilutions, all in 0.5% DMSO. Each test plate contained variouse controls, induction positive controls (1mM phenobarbital), cytotoxicity positive controls ([…] aflatoxin B1), vehicle controls (0.5% DMSO), and total lysis controls (0.5% DMSO). Cell morphology images were taken using an Essen IncuCyte FLR automated microscope, with six 96-well plates imaged in about 24 minutes. Images were captured and exported and JPEG files. Spent culture media was transfered to black-well plates for the LDH assay, and remaining media was sorted at -80 C for later use. Cells were treated with RLT buffer and frozen until shipped for gene expression analysis. Total RNA was isolated from the cell suspension in 75 uL of Buffer RLT (Qiagen, Germantown, MD 20874) by Quintiles/Expression Analysis (Durham, NC) using a custom isolation procedure. Total RNA from each plate well was transferred to a preamplification plate. Fluidigm's 96.96 Dynamic ArrayTM (Fluidigm, Amsterdam, the Netherlands) technology was used for gene expression analyses by quantitative reverse transcription polymerase chain reaction (qRT-PCR, performed by Quintiles/Expression Analysis, Durham, NC)89. Standard TaqManTM Assays (Applied Biosystems/ThermoFisher Scientific, Foster City, CA) were used to assess the expression of 93 genes selected based on their selectivity and sensitivity to important hepatic receptors known to be modulated by environmental chemicals; importance in human hepatocyte functionality; and hepatotoxicity. […]

Row | Structure (SMILES) | outcome | AC50
1 | [Cl-].[Cl-].[Hg+2] | inactive | –
2 | CCCCCCCCCCCCCN1CC(C)OC(C)C1 (stereo not given) | inactive | –
3 | Clc1ccc(C(c2ccc(Cl)cc2)C(Cl)Cl)cc1 | – | 60.5 µM (active)
4 | ClC1=C(Cl)C2(Cl)C3C(Cl)C=CC3C1(Cl)C2(Cl)Cl (stereo not given) | inactive | –
5 | N#CC(Br)Br | inactive | –
6 | COc1cc(C=O)cc2c1[C@H](COC(N)=O)[C@]1(OC(C)=O)ON2C[C@H]2[C@@H]1N2C(C)=O | – | 0.316 µM (active)
7 | N#CC(Br)(Br)C(N)=O | inactive | –
8 | COC(=O)Nc1nc2ccccc2[nH]1 | inactive | –
9 | c1ccc(NNc2ccccc2)cc1 | inactive | –
10 | CCN(CC)CCO | inactive | –
11 | CCC(C)c1ccc(O)cc1 (stereo not given) | inactive | –
12 | O=C(Nc1ccccc1)c1ccccc1I | inactive | –
13 | Nc1ccc(Oc2ccc(N)cc2)cc1 | inactive | –
14 | Brc1ccc(Oc2ccccc2)cc1 | inactive | –
15 | CN(C)c1ccc(C(=O)c2ccc(N(C)C)cc2)cc1 | inactive | –
16 | CCOc1cccc(C2(N3CCN(c4ccccc4)CC3)CCC(C)CC2)c1 (stereo not given) | inactive | –
17 | OCCCl | inactive | –
18 | O=P(OCCCl)(OCCCl)OCCCl | inactive | –
19 | Cn1cc(-c2ccccc2)c(=O)c(-c2cccc(C(F)(F)F)c2)c1 | inactive | –
20 | c1ccc2c(c1)-c1cccc3cccc-2c13 | inactive | –

Row | Structure (SMILES) | outcome | AC50
21 | CN(C)c1ccccc1 | inactive | –
22 | CC(C)(OOC(C)(C)c1ccccc1)c1ccccc1 | inactive | –
23 | CCNS(=O)(=O)C(F)(F)C(F)(F)C(F)(F)C(F)(F)C(F)(F)C(F)(F)C(F)(F)C(F)(F)F | – | 48.2 µM (active)
24 | Nc1ccc(N=Nc2ccccc2)cc1 | – | 17.7 µM (active)
25 | CCCSC(=O)N(CCC)CCC | inactive | –
26 | Nc1ccc(Cc2ccc(N)cc2)cc1 | inactive | –
27 | CC(C)(C)OOC(C)(C)CCC(C)(C)OOC(C)(C)C | inactive | –
28 | ClCCOCCCl | inactive | –
29 | OCCCBr | inactive | –
30 | CC(C)COC(=O)c1ccccc1C(=O)OCC(C)C | inactive | –
31 | Nc1ccc([N+](=O)[O-])cc1 | inactive | –
32 | C=CCc1ccc2c(c1)OCO2 | inactive | –
33 | CC(C)N(Cc1ccccc1)C(=O)C(C)(C)C | inactive | –
34 | CN(C)C(=O)Nc1ccc(Cl)cc1 | inactive | –
35 | Nc1cc(Cl)cc(C(=O)O)c1Cl | inactive | –
36 | CC(C)(C)C(O)(CCc1ccc(Cl)cc1)Cn1cncn1 (stereo not given) | – | 79.4 µM (active)
37 | C[N+](C)(C)CC1CO1 (stereo not given) | inactive | –
38 | O=Cc1ccco1 | inactive | –
39 | CS(=O)(=O)NC(=O)c1cc(Oc2ccc(C(F)(F)F)cc2Cl)ccc1[N+](=O)[O-] | inactive | –
40 | Cc1ccc(N)c(N)c1 | inactive | –
